Laboratory results as given in PubChem BioAssay AID588342 (National Center for Advancing Translational Sciences (NCATS), 2011).
Out of some 360,000 compounds screened, about 25,000 (6.9%) were called active. Not shown: some 9% with an inconclusive outcome. The sample as a whole holds a higher share of actives than the screen did. A number with no mark means an inactive call. The call rests on the fitted dose curve; in most records, active means well fitted inhibition curve with a large enough effect; inconclusive means small, poorly fitted or top-dose-only effect; inactive means flat fitted curve, though single readings scatter.

These molecules were tested against Luciferin 4-monooxygenase (Photinus pyralis) (UniProt P08659) (assay: qHTS profiling assay for firefly luciferase inhibitor/activator using purifed enzyme and Km concentrations of substrates (counterscreen for miR-21 project)). Conditions: purified FLuc, luminescence inhibition; series mostly up to 57.5 µM; activity change, negative = inhibition: at the top concentration.
Outline: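 Biochemical qHTS of compounds, final roughly 60 µM downward over six points, against 10 nM purified firefly luciferase using Km concentrations of substrates (10 uM D-luciferin, 10 uM ATP) in Tris acetate pH 7.5 buffer; luminescence output.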
Further: nearly all actives have a fitted effect of over 55% in size.
Potency means the concentration at half of the fitted maximal effect.
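Wherever activity change, negative = inhibition is given: plate controls were vehicle for no effect and reference inhibitor for full effect.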

Chain of Luciferin 4-monooxygenase (Photinus pyralis) (P08659 whole entry, looked up): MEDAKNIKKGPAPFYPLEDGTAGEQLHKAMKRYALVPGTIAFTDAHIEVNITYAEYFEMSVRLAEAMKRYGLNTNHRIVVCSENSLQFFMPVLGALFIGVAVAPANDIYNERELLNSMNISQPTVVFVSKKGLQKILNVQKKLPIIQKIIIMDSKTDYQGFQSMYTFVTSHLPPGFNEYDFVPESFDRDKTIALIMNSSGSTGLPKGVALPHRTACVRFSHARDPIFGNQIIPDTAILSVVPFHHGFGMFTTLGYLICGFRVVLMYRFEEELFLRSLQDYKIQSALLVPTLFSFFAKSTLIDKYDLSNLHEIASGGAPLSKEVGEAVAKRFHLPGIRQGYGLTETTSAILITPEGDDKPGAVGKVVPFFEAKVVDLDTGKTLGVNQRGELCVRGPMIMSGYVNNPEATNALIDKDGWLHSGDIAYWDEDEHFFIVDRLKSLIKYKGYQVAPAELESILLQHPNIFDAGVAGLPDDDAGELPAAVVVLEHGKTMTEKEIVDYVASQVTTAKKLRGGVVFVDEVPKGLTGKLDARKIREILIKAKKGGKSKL

Row | Structure (SMILES) | activity change, negative = inhibition [%] | Potency
1 | Cc1ccc2c(c1)c1c(c(=O)n(-c3ccccc3)c(=O)n1CC(=O)c1ccc(Cl)cc1)n2C | -3.33 | –
2 | CCc1cc2c(cc3c(=O)n(CC(=O)NCc4cccc(Cl)c4)nc(CC)n32)s1 | -3.11 | –
3 | O=C(Nc1ccc(O)c(-c2nc3ccccc3o2)c1)c1ccc(-c2cccc(Cl)c2)o1 | 3.47 | –
4 | Fc1cccc(Cl)c1CSc1ccc(-c2ccco2)nn1 | – | 13.5 µM (active)
5 | CCc1ccc2nc3sc(C(=O)Nc4nnc(CC)s4)c(N)c3cc2c1 | – | 2.39 µM (active)
6 | Cc1csc(NC(=O)NC2(C(F)(F)F)Oc3ccccc3O2)n1 | -17.9 | –
7 | O=C(NCc1ccco1)c1cccn2c(=O)c3c4c(sc3nc12)CCCC4 | -11.7 | –
8 | CCOC(=O)c1cnc(SCC(=O)Nc2ccccc2C(=O)OC)nc1N | -17.3 | –
9 | CCCCOC(=O)c1[nH]c(C)c(C(=O)OC)c1C | – | 12 µM (active)
10 | COc1ccc(-n2c(SCC(N)=O)nc3c(oc4ccccc43)c2=O)cc1 | 1.9 | –
11 | COc1ccc(NC(=O)CCCc2nnc3n(CCC(C)C)c(=O)c4sccc4n23)c(OC)c1 | 1.17 | –
12 | Cc1cc(-c2n[nH]c(=S)n2/N=C/C(Br)=C/c2ccccc2)n[nH]1 | -6.14 | –
13 | Cc1ccc(S(=O)(=O)NNC(=S)NC(C)(C)C)cc1 | 1.48 | –
14 | CC(=O)c1cccc(NC(=O)[C@@H](NC(N)=O)C(C)C)c1 | -1.72 | –
15 | O=C(Nc1ccccc1Cl)c1ccc2nsnc2c1 | – | 19 µM (active)
16 | CCOc1ccc(CCNC(=O)Cn2nc(CC)n3c(cc4sc(CC)cc43)c2=O)cc1OCC | -5.54 | –
17 | O=C(CC1SC(=Nc2ccccc2)N(Cc2ccccn2)C1=O)Nc1cccc(Cl)c1 (centres undefined) | -19.3 | –
18 | O=C(c1ccccc1F)N1CCC(c2nc3c(nnn3Cc3cccc(F)c3)c(=O)[nH]2)CC1 | -15.3 | –
19 | CC(=O)c1ccc(NC(c2ccc(F)cc2)c2nnc(-c3ccccc3)o2)cc1 (centres undefined) | -2.01 | –
20 | O=C(Cn1c(-c2cccs2)cc2ccccc21)NCCc1ccc(Cl)cc1 | -2.8 | –
21 | Cn1sc(NC(=O)c2ccccc2)nc1=O | – | 19 µM (active)
22 | CSc1nn(Cc2cccc(C)c2)c(N)c1S(=O)(=O)c1ccccc1 | 4.36 | –
23 | COc1ccc(Nc2nc(-c3cccnc3)nc3ccccc23)cn1 | 4.78 | –
24 | CCCN(C(=O)Cn1ncc2c([nH]c3ccc(C)cc32)c1=O)c1ccccc1C | -6.95 | –
25 | COc1ccc(CCNC(=O)COC(=O)c2cc(=O)c3ccccc3o2)cc1 | 3.44 | –
26 | COc1cccc2cc(C(N)=O)/c(=N\NC(=O)c3ccccc3)oc12 | – | 1.69 µM (active)

Row | Structure (SMILES) | activity change, negative = inhibition [%] | Potency
27 | CCN(CC)S(=O)(=O)c1ccc2[nH]c(=O)cc(C(=O)N(C)C3CCS(=O)(=O)C3)c2c1 (centres undefined) | 3.37 | –
28 | Cc1nn(-c2ccccc2)c(Cl)c1/C=N/NC(=O)c1nn(C)cc1[N+](=O)[O-] | – | 10.7 µM (active)
29 | COc1ccc(-n2c(-c3ccc(OC)c(OC)c3)n[nH]c2=S)cc1 | 0.218 | –
30 | Cc1ccc(-n2c(SCC(=O)Nc3ccc4c(c3)OCO4)nnc2-c2ccoc2C)cc1 | -0.842 | –
31 | O=C(c1ccc2c(c1)OCO2)N1CCOCC1 | -1.93 | –
32 | CN1CCN(C(CNC(=O)c2ccccc2F)c2ccc3c(c2)OCO3)CC1 (centres undefined) | -1.47 | –
33 | COC(=O)CCC(=O)N1CCCC(CO)(Cc2ccccc2)C1 (centres undefined) | – | 15.1 µM (active)
34 | COc1cccc(C(=O)NCC(=O)OCc2cc(=O)n3ccsc3n2)c1 | -3.98 | –
35 | O=C(Nc1ccncc1)c1ccccc1[N+](=O)[O-] | 3.49 | –
36 | O=C(CN1C(=O)S/C(=C\c2ccccc2F)C1=O)NCCCn1ccnc1 | -17.9 | –
37 | Cc1ccc(S(=O)(=O)Nc2ccc3ncccc3c2)cc1 | -1.82 | –
38 | Cc1ccc2oc3c(c(=O)c2c1)C(c1ccc([N+](=O)[O-])cc1)N(CCCN1CCOCC1)C3=O (centres undefined) | -5.94 | –
39 | COc1ccccc1CNC(=O)c1ccc(-n2c(C)cc3c2CCCC3)cc1 | -0.838 | –
40 | CCOC(=O)CCc1c(C)c2ccc(OCc3nn[nH]n3)c(C)c2oc1=O | – | 15.1 µM (active)
41 | CCCc1nn2c(=O)cc(COC(=O)c3ccc(NC(=O)C(C)Oc4ccccc4)cc3)nc2s1 (centres undefined) | -6.12 | –
42 | O=C(CNC(=O)c1ccco1)OCC(=O)c1ccccc1 | -3.69 | –
43 | CC(C)(C)c1ccc(CN2C(=O)c3ccccc3S2(=O)=O)cc1 | -16.2 | –
44 | COc1ccc(CCNC(=O)COC(=O)C2CC2C)cc1 (centres undefined) | 5.85 | –
45 | CCN(C(=O)COC(=O)Cc1c(F)cccc1Cl)c1c(N)n(Cc2ccccc2)c(=O)[nH]c1=O | -0.25 | –
46 | CCn1c(SCC(=O)c2ccc(Cl)s2)nnc1-c1cccs1 | – | 16.9 µM (active)
47 | Cc1ccc(S(=O)(=O)NCC(=O)Nc2ccc3c(c2)OCCO3)cc1 | -1.09 | –
48 | C/C(=C\C(=O)c1ccc(Br)cc1)N1CCCCC1 | – | 15.1 µM (active)
49 | NC(=O)CSc1nnc(NC(=O)c2ccc(Br)o2)s1 | – | 16.9 µM (active)
50 | CCCCCCCCCCCCCCCC(=O)OC/C=C(C)/C=C/C=C(C)/C=C/C1=C(C)CCCC1(C)C | -0.543 | –
51 | CCN1CCC(N(Cc2ccc(F)cc2)C(=O)Nc2cc(C)ccc2C)CC1 | -1.66 | –
52 | COc1cccc(NC(=O)CN(C)C(=O)/C=C/c2cn(-c3ccccc3)nc2-c2cccs2)c1 | -13.6 | –

Row | Structure (SMILES) | activity change, negative = inhibition [%] | Potency
53 | O=C(Cn1c(=O)nc(-c2ccccc2)c2cc(Cl)ccc21)NCc1ccc(Cl)cc1 | 3.37 | –
54 | O=C1C=C(c2cccc(Cl)c2)C[C@@H](c2ccc(F)cc2)C1 | -4.42 | –
55 | COc1ccc(-c2nnc(SCC(=O)Nc3ccc(C(C)C)cc3)nc2-c2ccc(OC)c(OC)c2)cc1OC | 4.68 | –
56 | COc1cc(OC)cc(C(=O)Nc2nnc(SCC(=O)NCC3CCCO3)s2)c1 (centres undefined) | – | 15.1 µM (active)
57 | CCc1ccc(S(=O)(=O)c2nnn3c2nc(NCc2ccccc2OC)c2cc(Cl)ccc23)cc1 | -0.594 | –
58 | CC(C)C(=O)Nc1ccc2oc(=O)ccc2c1 | -0.984 | –
59 | Cc1cc(Nc2ccc(N3CCOCC3)cc2)c2cccc(C)c2n1 | -2.45 | –
60 | NC(=O)Cc1ccc2sc(-c3ccccc3)nc2c1 | – | 5.36 µM (active)
61 | COc1ccc(OCCCn2c(C)nc3cc(C)c(C)cc32)cc1 | -1.58 | –
62 | COC(=O)C1(C)NC(c2ccc(C)cc2)C2C(=O)N(c3ccc(F)cc3)C(=O)C21 (centres undefined) | 0.287 | –
63 | CCOC(=O)C1CCCN(S(=O)(=O)c2cc(-c3cc(C)no3)ccc2OC)C1 (centres undefined) | 5 | –
64 | C/C(=N\NC(=O)c1cccnc1)c1ccc(-n2ccnc2)cc1 | -5.01 | –
65 | COc1cc(SC)ccc1C(=O)N(Cc1ccccc1)c1ccccc1 | 1.81 | –
66 | O=C(Nc1ccc(-c2nnc(-c3ccccc3)o2)cc1)C1CCCO1 (centres undefined) | – | 3.38 µM (active)
67 | COc1cc(NC(=O)Cn2nc(-c3ccc(C)c(C)c3)ccc2=O)cc(OC)c1 | -1.29 | –
68 | COc1ccc(S(=O)(=O)n2cnc3ccccc32)c(C)c1 | 4.47 | –
69 | O=c1c2ccccc2c(-c2ccc(F)cc2)nn1-c1ccc(C(F)(F)F)cc1 | 5.56 | –
70 | O=C(CSc1nc(=O)[nH]c2c1CCCC2)Nc1cc(C(F)(F)F)ccc1Cl | -12.1 | –
71 | Cc1ccnc(NC(=O)CCNS(=O)(=O)c2ccc(C)c(C)c2)c1 | – | 4.78 µM (active)
72 | COCCCNC(=O)c1ccc(CNS(=O)(=O)c2ccc(NC(C)=O)cc2)cc1 | – | 16.9 µM (active)
73 | O=C(COc1ccc(Cl)cc1)Nc1ccc2c(c1)OCO2 | – | 19 µM (active)
74 | O=C(CNCCC1=CCCCC1)Nc1ccccc1N1CCCCCC1 | -1.89 | –
75 | COc1ccc(S(=O)(=O)c2c(Nc3cccc(Cl)c3)sc(C(=O)c3ccccc3)c2N)cc1 | 0.0899 | –
76 | COc1cccc(-c2nc(S(=O)(=O)c3ccc(C)cc3)c(NCc3ccccc3)o2)c1 | 3.23 | –
77 | O=C(Cn1c(=O)n(-c2ccc(F)cc2)c(=O)c2sc3ccccc3c21)NC1CCCC1 | 1.27 | –
78 | COc1ccccc1-c1nnc(SCC(=O)N2CC(C)CC(C)C2)o1 (centres undefined) | -6.65 | –

Row | Structure (SMILES) | activity change, negative = inhibition [%] | Potency
79 | Cc1cccc(C)c1OC(=O)CSc1nnc(-c2ccccc2)o1 | 2.68 | –
80 | O=c1c2ccccc2n(Cc2cccc(Cl)c2)c(=O)n1Cc1ccccc1 | -7.92 | –
81 | COc1ccccc1C(=O)NC(CCSC)C(=O)NNC(=O)c1csc(N2CCOCC2)n1 (centres undefined) | 2.94 | –
82 | COc1ccc(-c2nnc(SC(C)C(=O)NC3CC3)o2)cc1 (centres undefined) | -9.71 | –
83 | CCc1nnc(NC(=O)c2nc3nccc(C)n3n2)s1 | 1.07 | –
84 | O=C(Nc1ccccc1)c1ccc(NC(=O)c2cccs2)cc1 | -0.452 | –
85 | CNC(=O)c1nnn(-c2ccccc2)c1C(=O)NC | -2.19 | –
86 | COc1cccc(C(=O)c2sc3nc(-c4ccccc4)cc(C(F)(F)F)c3c2N)c1 | -0.554 | –
87 | CC(=O)c1ccc(NC(=O)CSC(=S)N2CCCC2)cc1 | -11.5 | –
88 | Cc1ccc(S(=O)(=O)N2CCC(C(=O)OCC(=O)N(C)c3ccccc3)CC2)cc1C | 9.29 | –
89 | CCOc1ccc(CCNC(=O)c2csc3c2CCCCC3)cc1 | -5.62 | –
90 | CC(=O)c1cnc(-c2ccccc2)s1 | -17.3 | –
91 | Cc1csc(NC(=O)CSc2nc(=O)cc(N)n2-c2ccc(F)cc2)n1 | 0.955 | –
92 | N#Cc1c(N2CCCCC2)nc(N)c2c(N)nc(SCC(=O)O)cc12 | – | 8.49 µM (active)
93 | Cc1nn(CC(=O)N/N=C/c2ccc(F)cc2)c(C)c1[N+](=O)[O-] | -0.587 | –
94 | CCc1ccccc1NC(=O)N1CCC2(CC1)Oc1ccccc1C(=O)N2Cc1ccccc1F | -10.7 | –
95 | CC(=NCc1ccco1)c1c(C(F)(F)F)[nH]n(-c2nc3ccccc3s2)c1=O | – | 7.57 µM (active)
96 | CC(C)C(NS(=O)(=O)c1cccs1)C(=O)Nc1nc(C(C)(C)C)cs1 (centres undefined) | 0.0539 | –
97 | Cc1ccc(NC(=O)Nc2nnc(-c3ccncc3)s2)cc1 | -1.13 | –
98 | CCOC(=O)c1nc(-c2ccc3c(c2)OCO3)[nH]c1C | – | 15.1 µM (active)
99 | CCOC(=O)c1c(NC(=O)c2ccc(S(=O)(=O)N3CCCC(C)C3)cc2)sc2c1CCN(C(C)C)C2 (centres undefined) | -1.35 | –
100 | O=CN1CCN(C(=O)c2ccc3c(c2)OCO3)CC1 | -6.7 | –
101 | CC1CCC2(CC1)N=C(c1ccccc1)C(=O)N2CC(=O)Nc1ccc(F)c(Cl)c1 (centres undefined) | -0.323 | –
102 | CCOC(=O)c1cn(Cc2cccc(C)c2)nn1 | 2.45 | –
103 | O=C(Nc1cccn(Cc2ccccc2Cl)c1=O)NC1CCCCC1 | – | 21.3 µM (active)
104 | COc1ccc(C(=O)Nc2ccc(N3CCC(C)CC3)cc2)cc1Br | -1.07 | –
